One test deals with Albumin (Bos taurus) (UniProt P02769). The test can be described thus: compounds binding labelled BSA control protein – biochemical, small-molecule microarray, Alexa647 label, 635/667 nm fluorescence, artefact control for SMM control protein annotation, profiling panel (AID 1118).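 Note: score merges 667 nm emission intensity and signal-to-noise per printed compound spot.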 The settings on record: BSA-A647 binding, fluorescence 635 nm, higher = more signal.
Test [1] in a line: probe aXIP binding to arrayed compounds – biochemical, NeuroSMM set, 635/667 nm fluorescence, primary screen (AID 1119).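 Note: probe is the protein aXip251-270 applied at 1 µg/mL to compound-printed slides; binding of probe to printed compounds measured as 667 nm fluorescence plus signal to noise.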 The following applies: small-molecule microarray, higher = more signal, called active from +8 up or from −8 down.
A short description of test [2]: probe aNOTCH3 binding on compound microarray – biochemical, small-molecule microarray, 635/667 nm fluorescence, primary screen (AID 1120).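 Note: probe is a biotin-tagged antibody raised against NOTCH3 rather than NOTCH3 protein; score merges spot fluorescence near 667 nm with spot signal to noise.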 The settings on record: higher = more signal.
A short description of test [3]: probe aNOTCH2 binding on compound microarray – biochemical, small-molecule microarray, 635/667 nm fluorescence, primary screen (AID 1121).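 Note: score merges feature fluorescence read at 667 nm with its signal to noise.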 The settings on record: higher = more signal.
The target of test [4] is Carbonic anhydrase 2 (Homo sapiens) (UniProt P00918). The test can be described thus: compounds binding carbonic anhydrase 2 – biochemical, small-molecule microarray, Alexa647-labelled CAII, profiling panel (AID 1122). The settings on record: CAII-A647 binding fluorescence, higher = more signal.
The nature of test [5]: COS7 lysate on small-molecule microarray, probe aHis, 635 nm (AID 1123).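 Note: z-score combines 667nm fluorescence intensity with signal-to-noise per printed compound spot.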 The settings on record: COS7 cell lysate, fluorescence, higher = more signal.
A short description of test [6]: probe aLAP1 signal on lysate-treated microarray – cell lysate, small-molecule microarray, COS7 lysate, primary screen (AID 1124).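 Note: lysate comes from COS7 cells expressing LAP1 and is applied at 0.3 µg/mL; score merges spot fluorescence near 667 nm with signal-to-noise over triplicate slides.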 The following applies: probe aLAP1, fluorescence, higher = more signal.
In a further test the test system is Sam68 (KHDRBS1). Kind of test: compounds binding KHDRBS1 protein – biochemical, small-molecule microarray, 635 nm fluorescence, primary screen (AID 1125).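 Note: score merges 667 nm channel intensity with signal to noise over triplicate slides.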 The following applies: higher = more signal.
The subject of test [7] is Chordin-like protein 2 (CHRDL2). Kind of test: compounds binding chordin-like 2 – biochemical, small-molecule microarray, 635 nm fluorescence, primary screen (AID 1126).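 Note: printed compound slides probed with Chrdl2 protein at 4 µg/mL for 1 h at 4 C; score merges 667 nm emission intensity with signal to noise over three replicate slides.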 The settings on record: fluorescence 635 nm, higher = more signal.
Test [8] deals with Concanavalin-A (Canavalia ensiformis) (UniProt P02866). Kind of test: compounds binding concanavalin A lectin – biochemical, small-molecule microarray, Alexa647 label, 635 nm, artefact control for SMM control protein annotation, primary screen (AID 1127).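 Note: z combines 667 nm emission intensity with signal-to-noise across three replicate slides.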 The settings on record: ConA-A647 binding fluorescence, higher = more signal.

The structures appear in SMILES notation. The source made the active and inactive calls.

Chain of Albumin (Bos taurus) (P02769 whole entry, looked up): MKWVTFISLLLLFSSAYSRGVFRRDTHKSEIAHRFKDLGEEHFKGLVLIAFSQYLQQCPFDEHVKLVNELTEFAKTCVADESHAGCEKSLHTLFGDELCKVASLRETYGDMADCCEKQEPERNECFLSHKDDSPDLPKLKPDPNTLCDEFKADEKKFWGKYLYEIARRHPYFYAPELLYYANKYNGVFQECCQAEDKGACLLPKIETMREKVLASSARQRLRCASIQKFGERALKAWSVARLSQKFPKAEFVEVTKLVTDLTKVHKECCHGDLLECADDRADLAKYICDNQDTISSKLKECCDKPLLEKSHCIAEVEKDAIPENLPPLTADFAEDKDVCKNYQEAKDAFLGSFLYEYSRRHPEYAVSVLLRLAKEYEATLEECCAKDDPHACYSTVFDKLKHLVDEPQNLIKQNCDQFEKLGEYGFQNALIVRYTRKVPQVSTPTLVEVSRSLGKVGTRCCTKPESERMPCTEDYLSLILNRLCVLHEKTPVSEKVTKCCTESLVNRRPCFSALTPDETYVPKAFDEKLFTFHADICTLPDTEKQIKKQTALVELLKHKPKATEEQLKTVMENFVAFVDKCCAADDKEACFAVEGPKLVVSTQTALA
Chain of Concanavalin-A (Canavalia ensiformis) (P02866 whole entry, looked up): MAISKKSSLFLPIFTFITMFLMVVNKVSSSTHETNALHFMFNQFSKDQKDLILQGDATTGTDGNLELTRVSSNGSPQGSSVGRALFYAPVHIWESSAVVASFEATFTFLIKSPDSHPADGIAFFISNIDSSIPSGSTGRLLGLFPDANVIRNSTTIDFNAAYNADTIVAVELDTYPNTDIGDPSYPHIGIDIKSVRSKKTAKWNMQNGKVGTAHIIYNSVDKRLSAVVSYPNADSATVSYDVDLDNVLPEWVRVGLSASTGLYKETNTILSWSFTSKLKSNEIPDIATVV

For `CCCCC(=C=CC[C@H](O)c1cccc(OCCO)c1)C[C@H](O)c1cc(Cl)cc(Cl)c1O`, the composite z-score is 0.436 in the test with Albumin (Bos taurus); -0.0288 in [2]; -0.143 in test [3]; 0.465 in test [4]; 0.686 in test [5]; -0.151 in test [6]. The composite z-score with Sam68 (KHDRBS1) came to 1.03; in [7], 0.0963; in test [8], 1.04. Further, the composite Z-score in [1] is 0.41 (inactive).

For `C=C[C@@H](CO)NS(=O)(=O)c1ccc(Br)cc1`, the composite z-score is 0.225 with Albumin (Bos taurus); -0.331 in [2]; -0.17 in [3]; -0.359 in test [4]; -0.412 in test [5]; -0.32 in test [6]. Moreover, the composite z-score with Sam68 (KHDRBS1) was -2.22; in test [7], 0.222; in [8], -1.76. The composite Z-score in test [1] was -0.67 (inactive).

With `CO[C@H]1O[C@H](CO)[C@@H](OC(=O)Nc2ccccc2)[C@@H]2OC(=O)[C@@H](Cc3ccccc3)C/C=C/C[C@H](Cc3ccccc3)C(=O)O[C@@H]12`, the composite z-score in the test with Albumin (Bos taurus) is 0.0558; in test [2] it was 0.106; in test [3] it was -0.0486; in test [4], 0.315; in test [5] it was 0.923; in [6] it was 0.79. For the same molecule, the composite z-score in the test on Sam68 (KHDRBS1) was 0.296; in test [7], -0.0529; in [8], -0.216. In addition, in [1], the composite Z-score was 0.547 (inactive).

For `COc1ccc([Si](C)(C)[C@@H]2[C@@H](CC(=O)N3Cc4ccccc4C[C@H]3CO)O[C@]3(C(=O)N(Cc4ccc(I)cc4)c4ccccc43)[C@H]2C)cc1`, the composite z-score in the test with Albumin (Bos taurus) was -0.145; in test [2], 0.0676; in test [3], -0.133; in [4], 0.284; in test [5], 0.583; in test [6] it was -0.098. Further, the composite z-score in the test with Sam68 (KHDRBS1) was 1; in [7], 1.35; in test [8] it was 0.957. The composite Z-score in [1] was 0.26 (inactive).

Turning to `CCCC[C@@H](O)C1=C(C)Cn2c(=O)n(-c3ccccc3)c(=O)n2[C@H]1CO`, the composite z-score with Albumin (Bos taurus) was 0.138; in test [2] it was -0.0647; in test [3], -0.219; in test [4], -0.313; in [5], 0.332; in test [6], -0.0242. For the same molecule, the composite z-score in the test on Sam68 (KHDRBS1) was -0.92; in test [7], 0.24; in [8] it was -0.827. Besides, the composite Z-score in test [1] is -0.301 (inactive).

In the case of `O=C1C2C=CC(C(O)C(c3ccccc3)c3ccccc3)N(Nc3ccccc3F)C2C(=O)N1c1ccccc1` (stereo not given), the composite z-score with Albumin (Bos taurus) was 1; in test [2], 0.24; in test [3], -0.0386; in test [4], 0.612; in [5] it was 2.99; in test [6], 1.02. The composite z-score was 1.31 with Sam68 (KHDRBS1), -0.0392 in test [7] and 0.5 in test [8]. In test [1], the composite Z-score is -0.173 (inactive).

For `COC(=O)[C@@]1(Cc2ccccc2)[C@H]2c3cc(C(=O)N(C)C)n(Cc4nc5ccccc5[nH]4)c3C[C@H]2CN1C(=O)c1ccccc1`, the composite z-score was found to be 1.01 with Albumin (Bos taurus); 0.266 in test [2]; 0.0576 in [3]; 0.826 in [4]; 3.44 in test [5]; 0.972 in [6]. Moreover, the composite z-score with Sam68 (KHDRBS1) is 1.24; in test [7] it was -0.538; in test [8], 1.09. Besides, the composite Z-score in test [1] was 0.0729 (inactive).

Take `[N-]=[N+]=Nc1ccccc1C[C@]1(C(N)=O)COC(c2ccc(OCCCO)cc2)=N1`: the composite z-score with Albumin (Bos taurus) is 0.66; in [2], 0.148; in test [3], 0.105; in test [4], 0.77; in test [5], 2.98; in test [6], 1.46. Moreover, the composite z-score is 0.0271 with Sam68 (KHDRBS1), -0.324 in test [7] and -0.401 in test [8]. Further, the composite Z-score in test [1] was 0.745 (inactive).

For `O=C1O[C@@H](c2ccccc2)[C@@H](c2ccccc2)N2[C@@H](c3ccc(OCCO)cc3)[C@]3(C(=O)Nc4ccc(C#CC5=CCCCC5)cc43)[C@@H](C(=O)Nc3nc4ccccc4s3)[C@H]12`, the composite z-score is -0.01 with Albumin (Bos taurus); 0.674 in test [2]; -0.42 in [3]; 0.303 in test [4]; 1.14 in [5]; -0.142 in [6]. In addition, the figures for the composite z-score (in the test with Sam68 (KHDRBS1); in [7]; in test [8]) were 1.28, 0.163 and 1.07, respectively. Besides, the composite Z-score in test [1] is 0.159 (inactive).

For the molecule `O=C1O[C@H](c2ccccc2)[C@H](c2ccccc2)N2[C@H]1[C@@H](C(=O)Nc1nc3ccccc3s1)[C@]1(C(=O)Nc3ccccc31)[C@H]2c1ccccc1OCCO`, the composite z-score in the test with Albumin (Bos taurus) was 0.939; in test [2] it was 0.0242; in test [3] it was -0.014; in test [4], 0.393; in test [5] it was 2.24; in test [6], 0.921. For the same molecule, the composite z-score with Sam68 (KHDRBS1) is 1.29; in test [7] it was -0.131; in [8] it was 0.668. In addition, the composite Z-score in test [1] was 0.417 (inactive).

For the molecule `Cc1cccc([C@H]2C[C@H]3C(Br)=C[C@@]2(CO)C(=O)[C@]32CO2)c1`, the composite z-score was -0.155 in the test with Albumin (Bos taurus); -0.108 in test [2]; -0.147 in [3]; 0.362 in [4]; 0.182 in [5]; -0.24 in test [6]. Moreover, the composite z-score in the test with Sam68 (KHDRBS1) is 0.671; in test [7], -0.15; in test [8], -0.0472. The composite Z-score in test [1] is -0.288 (inactive).

`CCOC(=O)C=C1C[C@@H](c2cccc([N+](=O)[O-])c2)O[C@@H](c2cccc([N+](=O)[O-])c2)O1`: the composite z-score is 0.817 with Albumin (Bos taurus); 0.13 in test [2]; -0.125 in test [3]; 0.425 in [4]; 2.07 in test [5]; 0.863 in test [6]. Also, the composite z-score with Sam68 (KHDRBS1) turned out to be 1.32; in test [7] it was 0.338; in test [8], 1.1. The composite Z-score in test [1] is 0.636 (inactive).

In the case of `CC(=O)NCCCC[C@@H]1NC(=O)[C@H]2C[C@@H](C(=O)NCCCCCN)[C@@H](c3ccc(O)cc3)N2C1=O`, the composite z-score is 0.675 with Albumin (Bos taurus); -0.0677 in test [2]; -0.0706 in [3]; 0.413 in test [4]; 1.1 in [5]; -0.15 in test [6]. Further, the composite z-score with Sam68 (KHDRBS1) came out at 1.21; in test [7], 0.851; in [8], 0.966. Moreover, the composite Z-score in test [1] is 0.0898 (inactive).

The values above are taken from PubChem BioAssay.
